# According to the supplement of paper PMC6555819:
# Legend:
# Assay in all cases: PBM binding z-score (relative to random genomic background probes); higher = stronger binding; sequences stand for … in GC…GCGATTGACAGCGTAGAATGAAGG
# [1] = tested on: PPARg:RXRa DBDmut IVT, anti-RXR (DBD mutation: RXRa K156A/R161A, NR concentration 270 nM, RXRa partner concentration 90 nM)
# In short: (§1)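 Antibodies against each partner of ligand-free nuclear receptor dimers (one per run) detected binding on custom Agilent 4×180K protein-binding microarrays after 1 h incubation. The double-stranded probes had 34-nt variable regions carrying direct-repeat seeds, single-nucleotide variants, half-site ablations and random human genomic background sequences. Binding z-scores, from regression-normalized fluorescence, use the random background probes as reference.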
# [2] = tested on: PPARg:RXRa IVT, anti-PPARg (NR concentration 270 nM, RXRa partner concentration 90 nM)
# In short: as §1
# [3] = tested on: PPARg DBDmut:RXRa IVT, anti-PPARg (DBD mutation: PPARg1 K132A/R137A, NR concentration 270 nM, RXRa partner concentration 90 nM)
# In short: as §1
# [4] = tested on: PPARg DBDmut IVT, anti-PPARg (DBD mutation: PPARg1 K132A/R137A, NR concentration 270 nM)
# In short: as §1
# [5] = tested on: PPARg homodimer (NR concentration 180 nM)
# In short: as §1
# [6] = tested on: PXR:RXRa (NR concentration 270 nM, RXRa partner concentration 90 nM)
# In short: as §1
# [7] = tested on: PXR homodimer (NR concentration 270 nM)
# In short: as §1
# [8] = tested on: RARa:RXR (NR concentration 270 nM, RXRa partner concentration 90 nM)
# In short: as §1
# [9] = tested on: RARa homodimer (NR concentration 270 nM)
# In short: as §1
# [10] = tested on: RARb:RXRa (NR concentration 270 nM, RXRa partner concentration 90 nM)
# In short: as §1
# [11] = tested on: RARb homodimer (NR concentration 270 nM)
# In short: as §1
# [12] = tested on: RARg:RXRa (NR concentration 270 nM, RXRa partner concentration 90 nM)
# In short: as §1
# [13] = tested on: RARg homodimer (NR concentration 270 nM)
# In short: as §1
# [14] = tested on: RXRa DBDmut IVT, anti-RXR (DBD mutation: RXRa K156A/R161A, NR concentration 90 nM)
# In short: as §1
# [15] = tested on: RXRa homodimer (NR concentration 180 nM)
# In short: as §1
# [16] = tested on: THRa:RXRa (NR concentration 90 nM, RXRa partner concentration 90 nM)
# In short: as §1
# [17] = tested on: THRa homodimer (NR concentration 90 nM)
# In short: as §1
# [18] = tested on: VDR:RXRa (NR concentration 270 nM, RXRa partner concentration 90 nM)
# In short: as §1
# [19] = tested on: VDR homodimer (NR concentration 270 nM)
# In short: as §1
Sequence,PBM binding z-score [1],PBM binding z-score [2],PBM binding z-score [3],PBM binding z-score [4],PBM binding z-score [5],PBM binding z-score [6],PBM binding z-score [7],PBM binding z-score [8],PBM binding z-score [9],PBM binding z-score [10],PBM binding z-score [11],PBM binding z-score [12],PBM binding z-score [13],PBM binding z-score [14],PBM binding z-score [15],PBM binding z-score [16],PBM binding z-score [17],PBM binding z-score [18],PBM binding z-score [19]
CCAGACAGGTGAGAAGGTAACTCATCCTCGATTA,1.17,0.6,-0.78,0.324,0.757,0.375,0.22,0.525,0.718,0.607,0.437,0.511,0.745,0.48,0.529,0.505,0.345,0.198,-0.146
ATCTCTAGGTAACGATAGTTCAGTGAATGCAAAT,3.41,3.08,1.42,1.62,0.431,0.926,0.85,0.162,0.352,0.902,0.983,0.601,0.702,-0.137,0.128,0.928,0.354,0.643,0.517
CGTCAAAGTCCAACTAAGGTAACGTAAAGCACGC,0.179,0.394,0.436,-0.503,0.498,0.234,0.179,1.23,0.41,1.9,1.43,0.748,1.4,1.14,0.261,3.44,1.91,0.393,0.579
TCAATGAGGTTATAAGATCAGGGAACGTTGCAAA,2.23,0.886,-0.23,0.398,0.29,0.939,-0.134,1.47,0.789,1.31,0.57,1.52,0.993,1.75,2.19,1.84,0.0539,1.22,0.536
ATATGTAGGTTACATCCGGATCATTCAGGCTATG,7.7,7.49,3.14,2.67,1,0.73,0.559,1.04,0.899,1.05,0.614,1.02,1.25,0.718,1.24,1.3,0.394,0.945,0.331
CCTACTGGGCCATTCGGAGGTCATTGATCATATG,4.18,3.88,-0.0532,-0.182,1.81,3.79,2.38,3.45,-0.323,2.54,3.37,3.59,2.55,0.347,2.38,2.83,1.58,3.03,3.03
GGAACGAGTGCAAGTTGATAGCAGAGTTTGATGG,-0.142,-0.639,0.145,-0.69,-0.875,0.885,1.16,-0.297,-1.23,0.365,-0.0389,-0.00885,0.227,3.42,0.155,-0.241,-0.787,0.646,2.87
TCGAGTAGGTAACCAATGGGGCATTCAGCTTTCT,2.5,1.74,-0.421,-0.752,-0.5,-0.372,-0.877,-0.292,-0.817,0.0352,-0.0946,-0.146,-0.427,0.00393,0.0647,0.124,-0.752,-0.172,-0.729
AATACAGGGTCATCGTGGGCCAGAGTACGCACAG,2.57,4.37,0.764,1.07,2.16,4.59,0.368,4.92,0.514,4.36,3.78,5.59,4.97,3.19,6.45,4.44,1.46,5.18,3.9
CCAGACAGGTGAGAAGGTAACTCGGCCTCGATTA,1.02,0.832,-0.526,-1.05,0.472,-0.382,-0.139,-0.0873,0.15,0.513,0.583,0.465,0.269,0.0522,0.351,0.364,0.256,-0.138,-0.0946
GCTGCTAGGTAAACTGATGGTCAGCTAAAGCTCG,0.994,0.0303,-1.25,-0.794,-1.08,-0.636,-0.67,-0.68,-1.2,-0.155,-0.0474,-0.174,-0.241,-0.0334,-0.342,-0.142,-0.754,-0.576,-0.973
CGTCCAAGGTCAGCAGGTCTGTGAAAGCGACGTG,2.57,2.56,0.914,-0.164,2.67,2.58,0.407,3.61,0.46,4.85,3.23,5.26,6.07,2.62,3.69,3.45,1.82,4.69,1.65
GCTAGCAGGCCATTTGGATCACTCAATGACGGGC,0.765,0.13,-0.26,-0.878,-0.828,-0.802,-0.249,-0.562,-0.338,0.151,-0.535,-0.278,-0.00293,0.0121,-0.0428,-0.754,-0.938,-0.73,-0.518
ATAAGTAGGTTAGCTGGGGTCATTCAGACTAGGC,6.73,6.66,3.65,1.92,3.63,6.42,4.39,5.76,1.28,3.24,3.84,4.16,2.94,1.95,5.34,5.32,3.54,5.98,4.63
TCTCGGACGACACGAAAGGTCAGAGCTCGACATC,1.5,1.09,-0.234,0.0466,3.29,3.8,0.286,4.66,2.43,3.86,4.33,4.43,4.55,0.759,4.8,2.77,0.521,2.96,0.805
